Measurements from the OligoGym collection.

These sequences were tested against YIPF6 (assay: pooled miR-30 sensor sort-seq; sequence = guide strand). Conditions: shRNA.
Note: reference of the scale not given here.

Sequence	sensor-assay potency score (higher = more potent)
TTGTGAGATGGATATATCTGAA	-0.839
TAGGAATGGTGATTTCTCCTTC	0.33
TTGAGGGTGATGGTAACTGCAC	-0.917
TTTCACTATCTGCAGAGTCTCT	-0.747
TTACAGGTCCTGGATCAGCCAA	-1.45
TATCTGCAGAGTCTCTTTGCAG	-1.39
TAAACAGCTAGGGCTCTGCGGT	-0.877
TTTGAGTTGAGGGTGATGGTAA	-0.386
TTTTAGATCACGCATGATGGTA	-0.619
TCTCTTTGCAGCATTAATGCGA	-0.247
TCACTATCTGCAGAGTCTCTTT	-0.696
TTTAGATCACGCATGATGGTAT	0.00293

What follows are sequences tested against YJEFN3 in the same assay as above. Conditions: shRNA.

Sequence	sensor-assay potency score (higher = more potent)
ATGTCCATCTTCTCGCACTGGG	-1.01
TCATCGGGCACGAACCTGCCGG	-1.06
TAGCATGACCGCACAGCTCCAC	-0.593
TGTCCATCTTCTCGCACTGGGT	-1.09
ATAGGCTTCGTTAATGAGCTGC	0.277
TTCGTTAATGAGCTGCACCTCA	-0.35
TTAATGAGCTGCACCTCAGTGG	0.0127
AATCGCTGCCGGTCTCTGCGTC	-0.877
ATGACCGCACAGCTCCACGAGC	-1.82
TTGAGCGTGGCCAGCGCGCGGG	-0.949
TCCATCTTCTCGCACTGGGTGG	-1.52
ATGGACAGCAGCTTGAGCGTGG	0.0409
